For 9 targets, log2 fold change results are on record in the supplement of paper PMC10849652.

The full data set covers some 8,800 targets. This sample favours those with a hit. About 0.5% of all pairs of compound and target were hits. Values without a mark were called inactive.

What all share (test): log2 fold change, soluble protein after heating vs DMSO (PISA); higher = thermal stabilisation; K562 lysate, 10 uM; active = over 0.2 and 3.5 SD of the protein, either way, in both replicates (recomputed)
Compound in assay [1]: NCC(=O)Nc1ccc(-n2nc(C(F)(F)F)cc2-c2ccc3c(ccc4ccccc43)c2)cc1
Summed up: (§1)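 Quantification was by TMTpro 16plex LC-MS/MS with equalised channel sums, applied to the supernatant after 21,000xg for 90 min. Samples were crude K562 extract at 1 mg/mL protein in PBS pH 7.4 with 1 mM MgCl2, treated with 10 μM compound for 30 min, heated for 3 min across 48°C-58°C, pooled and brought to 0.5% NP-40 at 4°C. Values are log-two fold changes in thermal stability relative to solvent controls, from duplicates.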

Compound in assay [2]: O=C(CCCCCCC(=O)Nc1ccccc1)NO [vorinostat]
Summed up:
as §1

Compound in assay [3]: O=C(O)c1ccc2c(c1)nc(Nc1cccc(Cl)c1)c1ccncc12 [silmitasertib]
Summed up:
as §1

Compound in assay [4]: O=C1NC(=O)C(c2cnc3ccccn23)=C1c1cn2c3c(cc(F)cc13)CN(C(=O)N1CCCCC1)CC2
Summed up: as §1

Compound in assay [5]: c1cn2cc(-c3ccc4cn[nH]c4c3)nc(Nc3ccc(N4CCOCC4)cc3)c2n1 [entospletinib]
Summed up:
as §1

Sequence of UniProt Q16891 (Q16891 whole entry, looked up): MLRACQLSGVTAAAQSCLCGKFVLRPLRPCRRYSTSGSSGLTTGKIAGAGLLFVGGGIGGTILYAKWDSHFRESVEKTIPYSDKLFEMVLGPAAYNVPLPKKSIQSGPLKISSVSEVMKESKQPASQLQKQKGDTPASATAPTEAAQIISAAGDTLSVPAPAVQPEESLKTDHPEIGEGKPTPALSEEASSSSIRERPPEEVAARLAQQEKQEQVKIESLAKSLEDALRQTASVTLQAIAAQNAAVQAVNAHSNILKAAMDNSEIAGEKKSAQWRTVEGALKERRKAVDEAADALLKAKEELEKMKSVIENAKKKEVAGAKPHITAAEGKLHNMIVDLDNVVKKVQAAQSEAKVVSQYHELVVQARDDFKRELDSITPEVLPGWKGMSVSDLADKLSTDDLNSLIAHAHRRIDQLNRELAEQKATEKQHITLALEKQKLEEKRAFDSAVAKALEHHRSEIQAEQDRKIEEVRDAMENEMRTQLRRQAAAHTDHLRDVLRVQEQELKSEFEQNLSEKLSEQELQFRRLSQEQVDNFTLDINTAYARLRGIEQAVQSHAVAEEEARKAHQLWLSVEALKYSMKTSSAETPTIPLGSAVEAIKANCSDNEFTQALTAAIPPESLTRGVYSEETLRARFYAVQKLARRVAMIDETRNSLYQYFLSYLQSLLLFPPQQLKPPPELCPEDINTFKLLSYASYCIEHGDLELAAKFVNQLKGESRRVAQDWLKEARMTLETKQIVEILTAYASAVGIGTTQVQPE
Sequence of UniProt Q0VDF9 (Q0VDF9 whole entry, looked up): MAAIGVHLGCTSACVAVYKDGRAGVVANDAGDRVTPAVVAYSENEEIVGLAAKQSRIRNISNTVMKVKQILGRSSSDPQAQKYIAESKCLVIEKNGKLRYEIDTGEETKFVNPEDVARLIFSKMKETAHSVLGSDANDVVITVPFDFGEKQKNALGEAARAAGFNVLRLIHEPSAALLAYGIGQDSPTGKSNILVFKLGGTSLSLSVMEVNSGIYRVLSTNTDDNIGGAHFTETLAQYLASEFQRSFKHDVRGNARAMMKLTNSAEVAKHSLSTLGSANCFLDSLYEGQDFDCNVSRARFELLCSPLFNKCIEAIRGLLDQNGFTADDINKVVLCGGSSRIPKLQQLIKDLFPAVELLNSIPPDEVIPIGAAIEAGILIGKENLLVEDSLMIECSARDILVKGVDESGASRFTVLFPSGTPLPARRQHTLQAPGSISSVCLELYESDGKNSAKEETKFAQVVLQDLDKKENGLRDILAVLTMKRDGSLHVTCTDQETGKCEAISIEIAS
Sequence of UniProt P09211 (P09211 whole entry, looked up): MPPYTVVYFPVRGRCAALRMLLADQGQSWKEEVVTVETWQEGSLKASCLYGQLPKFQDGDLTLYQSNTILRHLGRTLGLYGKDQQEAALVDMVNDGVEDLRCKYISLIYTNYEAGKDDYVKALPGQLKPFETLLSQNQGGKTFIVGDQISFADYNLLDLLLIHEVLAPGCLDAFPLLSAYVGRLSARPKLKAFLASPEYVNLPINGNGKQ
Sequence of UniProt P12081 (P12081 whole entry, looked up): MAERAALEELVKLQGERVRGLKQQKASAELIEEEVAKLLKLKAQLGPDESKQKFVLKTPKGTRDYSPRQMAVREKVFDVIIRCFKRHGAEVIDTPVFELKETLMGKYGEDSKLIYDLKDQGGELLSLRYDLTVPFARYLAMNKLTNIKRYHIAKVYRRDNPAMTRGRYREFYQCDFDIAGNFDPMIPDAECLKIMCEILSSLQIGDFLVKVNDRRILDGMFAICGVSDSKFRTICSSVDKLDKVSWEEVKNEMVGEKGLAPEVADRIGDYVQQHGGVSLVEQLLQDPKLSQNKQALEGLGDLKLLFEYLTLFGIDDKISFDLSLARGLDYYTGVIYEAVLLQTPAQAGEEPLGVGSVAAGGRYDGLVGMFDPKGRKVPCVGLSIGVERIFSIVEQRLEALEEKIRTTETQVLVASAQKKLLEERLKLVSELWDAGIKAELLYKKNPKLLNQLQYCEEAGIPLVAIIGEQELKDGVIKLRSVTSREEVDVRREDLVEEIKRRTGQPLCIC
Sequence of UniProt O94927 (O94927 whole entry, looked up): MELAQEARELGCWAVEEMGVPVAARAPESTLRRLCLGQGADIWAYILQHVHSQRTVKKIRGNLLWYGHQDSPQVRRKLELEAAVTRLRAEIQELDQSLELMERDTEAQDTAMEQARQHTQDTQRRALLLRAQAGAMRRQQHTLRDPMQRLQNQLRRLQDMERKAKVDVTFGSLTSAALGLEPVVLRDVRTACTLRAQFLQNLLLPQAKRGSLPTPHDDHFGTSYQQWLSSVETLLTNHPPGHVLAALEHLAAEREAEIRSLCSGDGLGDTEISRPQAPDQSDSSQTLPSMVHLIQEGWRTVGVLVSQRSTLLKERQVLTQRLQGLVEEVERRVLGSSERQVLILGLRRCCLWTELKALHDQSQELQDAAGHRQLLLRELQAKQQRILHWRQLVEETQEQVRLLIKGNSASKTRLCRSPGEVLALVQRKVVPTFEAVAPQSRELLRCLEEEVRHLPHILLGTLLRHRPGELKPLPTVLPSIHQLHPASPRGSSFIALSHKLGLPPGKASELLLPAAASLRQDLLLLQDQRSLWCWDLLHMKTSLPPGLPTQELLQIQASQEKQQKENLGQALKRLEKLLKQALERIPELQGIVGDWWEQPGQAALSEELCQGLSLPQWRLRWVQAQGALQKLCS
Sequence of UniProt Q92759 (Q92759 whole entry, looked up): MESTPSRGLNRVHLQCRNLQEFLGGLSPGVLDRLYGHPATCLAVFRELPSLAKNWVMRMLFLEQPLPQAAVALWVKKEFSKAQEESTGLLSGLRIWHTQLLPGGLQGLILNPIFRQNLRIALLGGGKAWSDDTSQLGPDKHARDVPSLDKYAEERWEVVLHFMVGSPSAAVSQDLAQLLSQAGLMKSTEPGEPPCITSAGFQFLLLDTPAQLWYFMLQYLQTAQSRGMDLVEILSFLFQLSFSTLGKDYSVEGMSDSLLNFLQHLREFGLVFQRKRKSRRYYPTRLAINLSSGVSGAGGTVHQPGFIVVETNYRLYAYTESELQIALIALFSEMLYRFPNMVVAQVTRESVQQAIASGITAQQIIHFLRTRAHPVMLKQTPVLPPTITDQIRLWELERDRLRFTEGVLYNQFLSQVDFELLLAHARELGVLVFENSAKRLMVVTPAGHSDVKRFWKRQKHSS
Sequence of UniProt Q15046 (Q15046 whole entry, looked up): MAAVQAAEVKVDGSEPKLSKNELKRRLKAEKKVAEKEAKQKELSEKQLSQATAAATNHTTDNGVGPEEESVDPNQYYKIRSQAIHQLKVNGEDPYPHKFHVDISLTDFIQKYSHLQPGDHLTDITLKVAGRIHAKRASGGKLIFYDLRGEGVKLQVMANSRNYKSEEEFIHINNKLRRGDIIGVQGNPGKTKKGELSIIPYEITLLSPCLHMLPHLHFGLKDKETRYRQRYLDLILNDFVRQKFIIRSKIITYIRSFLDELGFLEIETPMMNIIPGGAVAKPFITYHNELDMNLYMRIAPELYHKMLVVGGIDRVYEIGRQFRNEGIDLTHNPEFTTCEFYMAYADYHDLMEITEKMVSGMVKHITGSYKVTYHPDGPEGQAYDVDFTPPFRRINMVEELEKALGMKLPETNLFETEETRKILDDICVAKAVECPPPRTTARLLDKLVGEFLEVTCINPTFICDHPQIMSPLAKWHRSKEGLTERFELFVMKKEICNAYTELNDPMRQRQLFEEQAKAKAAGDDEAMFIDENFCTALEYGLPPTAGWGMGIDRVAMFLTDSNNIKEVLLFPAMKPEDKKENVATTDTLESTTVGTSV
Sequence of UniProt Q9Y5Q8 (Q9Y5Q8 whole entry, looked up): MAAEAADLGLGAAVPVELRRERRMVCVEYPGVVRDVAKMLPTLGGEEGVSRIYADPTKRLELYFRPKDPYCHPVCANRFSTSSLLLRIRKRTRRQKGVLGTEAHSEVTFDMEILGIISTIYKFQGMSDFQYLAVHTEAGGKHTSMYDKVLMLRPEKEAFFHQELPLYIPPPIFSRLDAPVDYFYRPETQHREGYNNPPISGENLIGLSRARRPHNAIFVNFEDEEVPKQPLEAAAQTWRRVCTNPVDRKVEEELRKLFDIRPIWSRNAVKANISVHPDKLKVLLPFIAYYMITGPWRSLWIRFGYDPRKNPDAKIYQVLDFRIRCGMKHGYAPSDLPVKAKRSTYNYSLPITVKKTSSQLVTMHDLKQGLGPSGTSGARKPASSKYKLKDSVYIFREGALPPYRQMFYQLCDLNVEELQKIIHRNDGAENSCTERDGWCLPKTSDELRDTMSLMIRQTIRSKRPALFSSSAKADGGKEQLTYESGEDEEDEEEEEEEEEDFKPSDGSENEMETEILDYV

As for KARS1 (UniProt Q15046), the log2 fold change is 0.021 in assay [1]; -0.011 in assay [2]; 0.022 in assay [3]; -0.026 in assay [4]; 0.006 in assay [5].

As to GTF2H4 (UniProt Q92759), the log2 fold change in assay [1] was 0.01; in assay [2], -0.24 (active); in assay [3], -0.021; in assay [4], -0.021; in assay [5], 0.046.

Regarding GTF3C5 isoform 3 (UniProt Q9Y5Q8), the log2 fold change is 0.002 in assay [1]; -0.296 (active) in assay [2]; 0.016 in assay [3]; 0.04 in assay [4]; -0.021 in assay [5].

HSPA14 (UniProt Q0VDF9): the log2 fold change was -0.022 in assay [1]; -0.226 (active) in assay [2]; 0.035 in assay [3]; -0.007 in assay [4]; -0.009 in assay [5].

With HAUS5 (UniProt O94927), the log2 fold change in assay [1] was 0.031; in assay [2], -0.416 (active); in assay [3], 0.045; in assay [4], -0.015; in assay [5], 0.013.

KDM5B isoform 2 (UniProt Q9UGL1): the log2 fold change was 0.11 in assay [1]; 0.085 in assay [2]; -0.018 in assay [3]; 0.116 in assay [4]; -0.037 in assay [5].

Consider GSTP1 (UniProt P09211), for which the log2 fold change in assay [1] was -0.011; in assay [2] it was -0.352 (active); in assay [3], 0.127; in assay [4] it was 0.04; in assay [5], -0.001.

As to IMMT (UniProt Q16891), the log2 fold change in assay [1] is -0.005; in assay [2], 0.056; in assay [3], 0.033; in assay [4] it was 0.016; in assay [5], 0.017.

In the case of HARS (UniProt P12081), the log2 fold change is -0.031 in assay [1]; -0.003 in assay [2]; 0.02 in assay [3]; -0.054 in assay [4]; 0.001 in assay [5].
